Records with an inconclusive call do not appear. Where a call stands in place of a potency, no number is given. Activity calls are given as the source filed them. Calls come from the whole dose curve; as a rule, active = well fitted inhibition curve with a large enough effect; inconclusive = small, poorly fitted or top-dose-only effect; inactive = flat fitted curve, though single readings scatter.

One assay deals with CP238. Briefly: qHTS profiling for inhibitors of Plasmodium falciparum proliferation (AID 504749). Note: nearly all actives have a fitted effect of over 60% in size. Particulars: P. falciparum in erythrocytes, SYBR Green DNA, 72 h; series mostly up to 28.7 µM. The essentials: (§1)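 In a 72 h erythrocytic culture (37 C, humidified, 5% CO2) at 2.5% hematocrit and 0.3% starting parasitemia, compounds were tested; SYBR Green I in detergent lysis buffer stained parasite DNA overnight.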
For orientation: Quantitative high-throughput screening tests each substance at several concentrations.
With `CCN(CC)C(=O)c1cccnc1`, the Potency result is “inactive”.
Still for that read-out and setting: the same measure for `CNC(=O)C[C@@H](N)C(=O)N[C@@H](C(=O)N[C@@H]1C(=O)N2[C@@H]1SC(C)(C)[C@@H]2C(=O)O)c1ccc(O)cc1`: “inactive”.
Still for that read-out and setting: next, `CCCCCCCCCCCCCCCCCC(=O)OCC(C)O` (stereo not drawn): “inactive”; `NC(=S)NS(=O)(=O)c1ccc(N)cc1`: “inactive”; `N=C(N)n1cccn1`: “inactive”.
The same measure, in the same setting: next, `Nc1ncnc2c1ncn2CCOCP(=O)(O)O`: “inactive”; `CCC(C(=O)NC(N)=O)c1ccccc1` (stereo not drawn): “inactive”.
`CC(C)CCC[C@@H](C)[C@H]1CC[C@H]2[C@@H]3CC=C4C[C@@H](O)CC[C@]4(C)[C@H]3CC[C@]12C`: the Potency entry was “inactive”.
On the same count and under the same terms, next, `CC1=CCC2CC1C2(C)C` (stereo not drawn): “inactive”; `NC(N)=O`: “inactive”; `Cc1ncc(C[n+]2csc(CCOP(=O)(O)OP(=O)(O)O)c2C)c(N)n1`: “inactive”.
On the same count and under the same terms, the same measure for `Nc1nc(=O)n([C@@H]2CS[C@H](CO)O2)cc1F`: “inactive”; for `CCOC(=O)[C@@H](N)CS`: “inactive”.
On the same count and under the same terms, next, `OCC(O)CO`: “inactive”; `O=C1c2ccccc2C(=O)C1c1ccc(F)cc1`: “inactive”.
Turning to `O=C(O)COc1ccccc1/C=N/NC(=O)c1ccncc1`, the Potency result was “inactive”.
The same measure, in the same setting: next, `Cc1cccc(C)c1NC(=O)C1CCCCN1C` (stereo not drawn): “inactive”; `CCC(C)[C@@H](N)C(=O)O` (stereo partly drawn): “inactive”.
Regarding `CC(C)(Oc1ccc(C2CCCc3ccccc32)cc1)C(=O)O` (stereo not drawn), the Potency entry was “inactive”.
The same measure, in the same setting: next, `CC(CC=O)CCCC(C)(C)O` (stereo not drawn): “inactive”.
Regarding `S=C1SCN(Cc2ccccc2)CN1Cc1ccccc1`, the Potency entry was “inactive”.
Consider `CC(C)Cc1ccc([C@@H](C)C(=O)NS(C)(=O)=O)cc1`, for which the Potency result was “inactive”.
On to `COc1cc2c(cc1OC)[C@@H](Cc1cc(OC)c(OC)c(OC)c1)[N+](C)(CCCOC(=O)CC/C=C/CCC(=O)OCCC[N+]1(C)CCc3cc(OC)c(OC)cc3[C@H]1Cc1cc(OC)c(OC)c(OC)c1)CC2` (stereo partly drawn), for which the Potency entry is “inactive”.
Still for that read-out and setting: the same measure for `COC(=O)CCC[N+](C)(C)C`: “inactive”; for `[O]=[Bi][O][Bi]=[O]`: “inactive”.
The same measure, in the same setting: the same measure for `C[C@]12CC[C@@H]3c4ccc(OC(=O)c5ccccc5)cc4CC[C@H]3[C@@H]1CC[C@@H]2O`: “inactive”; for `Cc1ccc(C(C)(C)c2ccc(C)cc2)cc1`: “inactive”; for `FC(F)OC(Cl)C(F)(F)F` (stereo not drawn): “inactive”.
The same measure, in the same setting: the same measure for `CC(CCc1ccc(O)cc1)NCC(O)c1ccc(O)cc1` (stereo not drawn): “inactive”; for `CC1=C(/C=C/C(C)=C/C=C/C(C)=C/C(=O)Oc2c(C)c(C)c3c(c2C)CC[C@@](C)(CCC[C@H](C)CCC[C@H](C)CCCC(C)C)O3)C(C)(C)CCC1`: “inactive”.
Take `O=P(O)(O)OP(=O)(O)OP(=O)(O)O`: the Potency entry is “inactive”.
On the same count and under the same terms, next, `CO/N=C(\C(=O)N[C@@H]1C(=O)N2C(C(=O)[O-])=C(C[n+]3cccc4c3CCC4)CS[C@H]12)c1csc(N)n1`: “inactive”; `CCCCCCCCCCCC(=O)OCC(O)CO` (stereo not drawn): “inactive”; `CS(=O)(=O)OCC(O)C(O)COS(C)(=O)=O` (stereo not drawn): “inactive”.
For the molecule `CC1=CC(=O)NS(=O)(=O)O1`, the Potency result was “inactive”.
Same read-out and setting: the same measure for `O=C(O)CCCC/C=C(\c1ccccc1)c1cccnc1`: “inactive”; for `CCN(CC)C(=S)S`: “inactive”.
The same measure, in the same setting: the same measure for `C[Se]CC[C@H](N)C(=O)O`: “inactive”.
Consider `CC(C)[C@H](N)C(=O)OCC(CO)OCn1cnc2c(=O)[nH]c(N)nc21` (stereo partly drawn), for which the Potency entry was “inactive”.

The test system of another assay is CP247. Described as above. Particulars: P. falciparum in erythrocytes, SYBR Green DNA, 72 h; series mostly up to 28.7 µM. A digest of the protocol: as §1
Take `CCN(CC)C(=O)c1cccnc1`: the Potency entry was “inactive”.
The same measure, in the same setting: the same measure for `CNC(=O)C[C@@H](N)C(=O)N[C@@H](C(=O)N[C@@H]1C(=O)N2[C@@H]1SC(C)(C)[C@@H]2C(=O)O)c1ccc(O)cc1`: “inactive”.
With `CCCCCCCCCCCCCCCCCC(=O)OCC(C)O` (stereo not drawn), the Potency entry was “inactive”.
Same read-out and setting: the same measure for `NC(=S)NS(=O)(=O)c1ccc(N)cc1`: “inactive”.
Same read-out and setting: the same measure for `N=C(N)n1cccn1`: “inactive”.
The same measure, in the same setting: next, `Nc1ncnc2c1ncn2CCOCP(=O)(O)O`: “inactive”; `CCC(C(=O)NC(N)=O)c1ccccc1` (stereo not drawn): “inactive”.
As for `CC(C)CCC[C@@H](C)[C@H]1CC[C@H]2[C@@H]3CC=C4C[C@@H](O)CC[C@]4(C)[C@H]3CC[C@]12C`, the Potency result was “inactive”.
Same read-out and setting: next, `CC1=CCC2CC1C2(C)C` (stereo not drawn): “inactive”; `NC(N)=O`: “inactive”.
Same read-out and setting: next, `Cc1ncc(C[n+]2csc(CCOP(=O)(O)OP(=O)(O)O)c2C)c(N)n1`: “inactive”.
`Nc1nc(=O)n([C@@H]2CS[C@H](CO)O2)cc1F`: the Potency entry was “inactive”.
Same read-out and setting: next, `CCOC(=O)[C@@H](N)CS`: “inactive”.
The same measure, in the same setting: next, `OCC(O)CO`: “inactive”; `O=C1c2ccccc2C(=O)C1c1ccc(F)cc1`: “inactive”.
Regarding `O=C(O)COc1ccccc1/C=N/NC(=O)c1ccncc1`, the Potency result was “inactive”.
Same read-out and setting: next, `Cc1cccc(C)c1NC(=O)C1CCCCN1C` (stereo not drawn): “inactive”.
Same read-out and setting: next, `CCC(C)[C@@H](N)C(=O)O` (stereo partly drawn): “inactive”; `CC(C)(Oc1ccc(C2CCCc3ccccc32)cc1)C(=O)O` (stereo not drawn): “inactive”; `CC(CC=O)CCCC(C)(C)O` (stereo not drawn): “inactive”.
As for `S=C1SCN(Cc2ccccc2)CN1Cc1ccccc1`, the Potency entry is “inactive”.
Still for that read-out and setting: the same measure for `CC(C)Cc1ccc([C@@H](C)C(=O)NS(C)(=O)=O)cc1`: “inactive”.
The same measure, in the same setting: the same measure for `COc1cc2c(cc1OC)[C@@H](Cc1cc(OC)c(OC)c(OC)c1)[N+](C)(CCCOC(=O)CC/C=C/CCC(=O)OCCC[N+]1(C)CCc3cc(OC)c(OC)cc3[C@H]1Cc1cc(OC)c(OC)c(OC)c1)CC2` (stereo partly drawn): “inactive”.
Same read-out and setting: next, `COC(=O)CCC[N+](C)(C)C`: “inactive”.
`[O]=[Bi][O][Bi]=[O]`: the Potency entry was “inactive”.
Still for that read-out and setting: the same measure for `C[C@]12CC[C@@H]3c4ccc(OC(=O)c5ccccc5)cc4CC[C@H]3[C@@H]1CC[C@@H]2O`: “inactive”; for `Cc1ccc(C(C)(C)c2ccc(C)cc2)cc1`: “inactive”; for `FC(F)OC(Cl)C(F)(F)F` (stereo not drawn): “inactive”.
On the same count and under the same terms, next, `CC(CCc1ccc(O)cc1)NCC(O)c1ccc(O)cc1` (stereo not drawn): “inactive”; `CC1=C(/C=C/C(C)=C/C=C/C(C)=C/C(=O)Oc2c(C)c(C)c3c(c2C)CC[C@@](C)(CCC[C@H](C)CCC[C@H](C)CCCC(C)C)O3)C(C)(C)CCC1`: “inactive”.
Still for that read-out and setting: the same measure for `O=P(O)(O)OP(=O)(O)OP(=O)(O)O`: “inactive”; for `CO/N=C(\C(=O)N[C@@H]1C(=O)N2C(C(=O)[O-])=C(C[n+]3cccc4c3CCC4)CS[C@H]12)c1csc(N)n1`: “inactive”; for `CCCCCCCCCCCC(=O)OCC(O)CO` (stereo not drawn): “inactive”.
Regarding `CS(=O)(=O)OCC(O)C(O)COS(C)(=O)=O` (stereo not drawn), the Potency entry is “inactive”.
In the case of `CC1=CC(=O)NS(=O)(=O)O1`, the Potency result was “inactive”.
For the molecule `O=C(O)CCCC/C=C(\c1ccccc1)c1cccnc1`, the Potency result is “inactive”.
As for `CCN(CC)C(=S)S`, the Potency result is “inactive”.
On the same count and under the same terms, the same measure for `C[Se]CC[C@H](N)C(=O)O`: “inactive”; for `CC(C)[C@H](N)C(=O)OCC(CO)OCn1cnc2c(=O)[nH]c(N)nc21` (stereo partly drawn): “inactive”.

The values above are taken from PubChem BioAssay (NCATS).
